In PubChem BioAssay AID430 (Sanford-Burnham Center for Chemical Genomics, 2006):
Out of some 63,000 compounds screened, about 1,100 (1.7%) were called active. For the sample, actives were picked, then their nearest neighbours and some compounds at random. Entries with a potency or affinity are not part of this list. Unmarked numbers belong to inactive results. Rule as the data show it: active = cytotoxicity above about 50%; inactive = the rest.

Assay: cytotoxicity in HPDE-C7 cells, cell-based, fluorescence, HTS (AID 430);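 also: cells exposed to compound for 48 hours before viability readout; 0% = vehicle and 100% = reference cytotoxic drug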
Details: HPDE-C7 pancreatic duct cells viability, at 10 µM, stronger effect = higher value

Question: With `O=c1c2ccccc2nc(SCc2ccccc2)n1Cc1ccco1` as the compound, how does the cytotoxicity read?
Answer: The cytotoxicity was 8.4%.

Question: For `CCCc1n[nH]c2c1C(=O)CC(C)(C)C2`, which cytotoxicity is on record?
Answer: The cytotoxicity was 1.7%.

Question: Which cytotoxicity does the source give for `Cc1c(C(=O)O)sc2ncn(C)c(=O)c12` here?
Answer: The cytotoxicity was -7.5%.

Question: For `Oc1ccc(CNc2ccccc2F)c2cccnc12`, which cytotoxicity is on record?
Answer: Its cytotoxicity is -4.7%.

Question: With `CCOC(=O)CNc1ncnc2nc[nH]c12` as the compound, how does the cytotoxicity read?
Answer: The cytotoxicity was -3.5%.

Question: Which cytotoxicity does the source give for `COc1ccc(OC)c(Nc2nc(-c3sc(N)nc3C)cs2)c1` here?
Answer: The cytotoxicity was 34.5%.

Question: Which cytotoxicity does the source give for `COc1cccc(C2=NOC(C(=O)NC(C)(C)C)C2)c1` (stereo not given) here?
Answer: Its cytotoxicity is -11.2%.

Question: For `CC(C)(C)n1nnnc1C(c1ccc(C#N)cc1)N1CCCC2(CCCCC2)C1` (stereo not given), which cytotoxicity is on record?
Answer: Its cytotoxicity is 2.3%.

Question: Which cytotoxicity does the source give for `COc1ccccc1-n1c(=O)oc2ccc(Cl)cc2c1=O` here?
Answer: The cytotoxicity was 59.7% (active).

Question: For `COc1ccccc1C(=O)Nc1nc2ccc(S(C)(=O)=O)cc2s1`, which cytotoxicity is on record?
Answer: Its cytotoxicity is 2.7%.

Question: For `c1ccc(Cn2nnnc2CN2CCN(Cc3ccc4c(c3)OCO4)CC2)cc1`, which cytotoxicity is on record?
Answer: The cytotoxicity was -5.8%.

Question: With `O=C(Oc1ccc2ccccc2c1)c1ccco1` as the compound, how does the cytotoxicity read?
Answer: The cytotoxicity was 5%.

Question: Which cytotoxicity does the source give for `O=C1CC(c2ccco2)CC(O)=C1C=Nc1cc(Cl)ccc1O` (stereo not given) here?
Answer: Its cytotoxicity is 55.5% (active).

Question: Which cytotoxicity does the source give for `Cc1c(C(=O)OCC2CCCO2)[nH]c2c1C(=O)CC(c1ccc(N(C)C)cc1)C2` (stereo not given) here?
Answer: The cytotoxicity was -4.3%.

Question: For `COc1cccc(-n2nnnc2SCC(=O)c2cc(OC)ccc2OC)c1`, which cytotoxicity is on record?
Answer: The cytotoxicity was -12.2%.

Question: With `Clc1ccccc1-c1nnc2sc(-c3ccco3)nn12` as the compound, how does the cytotoxicity read?
Answer: Its cytotoxicity is -6.1%.

Question: With `O=C(NCC1CCCO1)c1sc(=S)n2c1[nH]c(=O)c1ccc(C(=O)N3CCCCC3)cc12` (stereo not given) as the compound, how does the cytotoxicity read?
Answer: Its cytotoxicity is -5.8%.

Question: For `CCSc1nnc(NC(=O)CSc2nnc(Cc3cccn3C)n2-c2ccc(F)cc2)s1`, which cytotoxicity is on record?
Answer: The cytotoxicity was 65.6% (active).

Question: With `O=c1[nH]c2ccc(S(=O)(=O)N3CCCCC3)cc2[nH]1` as the compound, how does the cytotoxicity read?
Answer: The cytotoxicity was -1.4%.

Question: For `Cc1nc(CNS(=O)(=O)c2ccc3c(c2)OCCO3)cs1`, which cytotoxicity is on record?
Answer: The cytotoxicity was -11.4%.

Question: For `Cc1ccc(S(=O)(=O)Nc2ccc3c(c2)nc2n3CCN(Cc3ccccc3)C2)cc1`, which cytotoxicity is on record?
Answer: Its cytotoxicity is 10.2%.

Question: For `Cc1ccc(/C(O)=C2\C(=O)C(=O)N(CC(C)O)C2c2ccc(N(C)C)cc2)cc1` (stereo not given), which cytotoxicity is on record?
Answer: The cytotoxicity was 0%.

Question: With `CC(C)Oc1ccccc1C1CC(=O)Nc2cc3c(cc21)OCCO3` (stereo not given) as the compound, how does the cytotoxicity read?
Answer: The cytotoxicity was 56.4% (active).

Question: For `O=C(Oc1ccc2c(c1)OCO2)c1ccncc1`, which cytotoxicity is on record?
Answer: The cytotoxicity was 10.6%.

Question: With `COc1ccc(-c2cc(-c3cc(F)ccc3O)[nH]n2)cc1OC` as the compound, how does the cytotoxicity read?
Answer: The cytotoxicity was 8.9%.

Question: With `COc1cccc(C2/C(=C(\O)c3ccc(OC)c(OC)c3)C(=O)C(=O)N2c2cc(C)on2)c1` (stereo not given) as the compound, how does the cytotoxicity read?
Answer: The cytotoxicity was 20.9%.

Question: For `Cc1ccccc1NC(=O)c1ccc(F)c(S(=O)(=O)N2CCN(c3ccccn3)CC2)c1`, which cytotoxicity is on record?
Answer: The cytotoxicity was -26.8%.

Question: Which cytotoxicity does the source give for `O=S(=O)(c1cccc2nsnc12)N1CCN(c2ncccn2)CC1` here?
Answer: The cytotoxicity was -8.5%.

Question: For `O=S(=O)(c1ccccc1)N1CCN(Cc2ccccc2C(F)(F)F)CC1`, which cytotoxicity is on record?
Answer: The cytotoxicity was -2.9%.

Question: For `Cc1cccc(C)c1-n1nnnc1S(=O)(=O)Cc1ccccc1Cl`, which cytotoxicity is on record?
Answer: The cytotoxicity was 1%.

Question: With `c1ccc(-c2csc(Nc3cccnc3)n2)nc1` as the compound, how does the cytotoxicity read?
Answer: Its cytotoxicity is 3.7%.

Question: Which cytotoxicity does the source give for `Cc1cc2n(n1)C(c1ccccc1Cl)Nc1ccccc1-2` (stereo not given) here?
Answer: Its cytotoxicity is 9.5%.

Question: Which cytotoxicity does the source give for `CCOC(=O)Cc1cc(=O)n(-c2nc3ccccc3s2)[nH]1` here?
Answer: The cytotoxicity was 75.9% (active).

Question: For `Cn1c(C(=O)OCC(=O)NCc2cccs2)cc2sccc21`, which cytotoxicity is on record?
Answer: The cytotoxicity was 9.4%.

Question: For `c1ccc(C2=Nn3c(nnc3-c3cc(-c4ccccc4)n[nH]3)SC2)cc1`, which cytotoxicity is on record?
Answer: The cytotoxicity was 5.2%.

Question: With `COC(=O)Cc1cc(=O)n(-c2nc3ccccc3s2)[nH]1` as the compound, how does the cytotoxicity read?
Answer: The cytotoxicity was 74.2% (active).

Question: For `COCc1nnc(NC(=O)c2ccc(S(=O)(=O)N(C)C3CCCCC3)cc2)o1`, which cytotoxicity is on record?
Answer: The cytotoxicity was 47.9%.

Question: With `O=C(CCCSc1nc2ccccc2s1)Nc1nccs1` as the compound, how does the cytotoxicity read?
Answer: Its cytotoxicity is -2.3%.

Question: With `CC(=O)c1c(C)[nH]c(C(=O)OCC(=O)Nc2cc(C)on2)c1C` as the compound, how does the cytotoxicity read?
Answer: Its cytotoxicity is 7.8%.

Question: Which cytotoxicity does the source give for `COc1ccc(C(=O)O)cc1F` here?
Answer: The cytotoxicity was -2.5%.

Question: For `CC(=O)c1cc(-c2ccccc2)n(CCC(=O)NCc2cccs2)c1C`, which cytotoxicity is on record?
Answer: The cytotoxicity was -24%.

Question: Which cytotoxicity does the source give for `O=C(O)c1oc2ccc(Br)cc2c1-n1cccc1` here?
Answer: The cytotoxicity was 57.8% (active).

Question: With `Clc1ccc(-n2nnnc2Sc2ncnc3sccc23)cc1` as the compound, how does the cytotoxicity read?
Answer: The cytotoxicity was 4.6%.

Question: For `O=C(Nc1ccc2c(c1)OCO2)C(c1ccc(Cl)cc1)N1CCC2(CC1)OCCO2` (stereo not given), which cytotoxicity is on record?
Answer: Its cytotoxicity is 4.2%.

Question: For `COc1ccc(CCNc2nnc(Sc3nnnn3-c3ccccc3)s2)cc1OC`, which cytotoxicity is on record?
Answer: The cytotoxicity was 53.9% (active).

Question: For `CC1CCCCN1C(=O)CSc1nc2cc3c(cc2c(=O)n1Cc1ccc2c(c1)OCO2)OCO3` (stereo not given), which cytotoxicity is on record?
Answer: The cytotoxicity was 0.1%.

Question: With `CCN(Cc1ccccc1)Cc1cc(OC)cc(OC)c1` as the compound, how does the cytotoxicity read?
Answer: Its cytotoxicity is 8%.

Question: For `Cc1cccc(N2CCN(C(=O)c3ccncc3)CC2C)c1` (stereo not given), which cytotoxicity is on record?
Answer: The cytotoxicity was -2.2%.

Question: For `Cc1cccc(S(=O)(=O)Nc2cccc(-c3cn4ccsc4n3)c2)c1`, which cytotoxicity is on record?
Answer: Its cytotoxicity is 36.1%.

Question: For `CCOc1ccc(-c2noc(-c3cccnc3)n2)cc1OC`, which cytotoxicity is on record?
Answer: The cytotoxicity was 0.1%.

Question: For `O=C(Nc1c(F)cc(F)cc1Br)c1ccco1`, which cytotoxicity is on record?
Answer: Its cytotoxicity is 0.6%.

Question: For `Cc1cc(C)c2c(CN3CCN(Cc4ccc5c(c4)OCO5)CC3)cc(=O)oc2c1C`, which cytotoxicity is on record?
Answer: Its cytotoxicity is 44.1%.

Question: Which cytotoxicity does the source give for `CCCSc1nnc2n(Cc3ccccc3)c(=O)c3c4c(sc3n12)CCC4` here?
Answer: The cytotoxicity was 52.7% (active).

Question: With `COc1ccc(CN(C(=O)CSc2nnc(-c3ccccc3F)o2)c2ccc(F)cc2)cc1` as the compound, how does the cytotoxicity read?
Answer: The cytotoxicity was 6.6%.

Question: Which cytotoxicity does the source give for `Cc1ccc(SC(C)C(=O)NCC(C)C)cc1` (stereo not given) here?
Answer: The cytotoxicity was -2.6%.

Question: With `Cc1cc(NC(=O)C(C)(C)C)no1` as the compound, how does the cytotoxicity read?
Answer: Its cytotoxicity is -22.1%.

Question: With `CCN(CCNC(=O)C1CCCN(Cc2nc(-c3ccc(OC)cc3)oc2C)C1)c1ccccc1` (stereo not given) as the compound, how does the cytotoxicity read?
Answer: The cytotoxicity was 67.8% (active).

Question: For `CCNC(=O)CCC(=O)Nc1cc(Cl)ccc1C`, which cytotoxicity is on record?
Answer: Its cytotoxicity is -6.9%.

Question: Which cytotoxicity does the source give for `CCOC(=O)c1ccc(N=c2sc(C(=O)OC)cc(=O)n2CCCN2CCOCC2)cc1` here?
Answer: The cytotoxicity was -17.7%.

Question: Which cytotoxicity does the source give for `Cc1cccc2cc(CN(Cc3ccco3)C(=O)c3cccs3)c(=O)[nH]c12` here?
Answer: Its cytotoxicity is -11.9%.
